# According to PubChem BioAssay (NCATS):
# Results filed as inconclusive are left out. A call without a number means that no potency is given here. Activity calls are given as the source filed them. Calls follow the shape of the dose curve; as a rule, active = well fitted curve in the direction sought with a large enough effect; inconclusive = small, poorly fitted or top-dose-only effect, or another doubt; inactive = no such curve, though single readings can be large; an effect the other way counts as inactive or inconclusive.
# Molecular target: Rap guanine nucleotide exchange factor 3 (Homo sapiens) (UniProt O95398)
# Sequence (O95398 whole entry, looked up): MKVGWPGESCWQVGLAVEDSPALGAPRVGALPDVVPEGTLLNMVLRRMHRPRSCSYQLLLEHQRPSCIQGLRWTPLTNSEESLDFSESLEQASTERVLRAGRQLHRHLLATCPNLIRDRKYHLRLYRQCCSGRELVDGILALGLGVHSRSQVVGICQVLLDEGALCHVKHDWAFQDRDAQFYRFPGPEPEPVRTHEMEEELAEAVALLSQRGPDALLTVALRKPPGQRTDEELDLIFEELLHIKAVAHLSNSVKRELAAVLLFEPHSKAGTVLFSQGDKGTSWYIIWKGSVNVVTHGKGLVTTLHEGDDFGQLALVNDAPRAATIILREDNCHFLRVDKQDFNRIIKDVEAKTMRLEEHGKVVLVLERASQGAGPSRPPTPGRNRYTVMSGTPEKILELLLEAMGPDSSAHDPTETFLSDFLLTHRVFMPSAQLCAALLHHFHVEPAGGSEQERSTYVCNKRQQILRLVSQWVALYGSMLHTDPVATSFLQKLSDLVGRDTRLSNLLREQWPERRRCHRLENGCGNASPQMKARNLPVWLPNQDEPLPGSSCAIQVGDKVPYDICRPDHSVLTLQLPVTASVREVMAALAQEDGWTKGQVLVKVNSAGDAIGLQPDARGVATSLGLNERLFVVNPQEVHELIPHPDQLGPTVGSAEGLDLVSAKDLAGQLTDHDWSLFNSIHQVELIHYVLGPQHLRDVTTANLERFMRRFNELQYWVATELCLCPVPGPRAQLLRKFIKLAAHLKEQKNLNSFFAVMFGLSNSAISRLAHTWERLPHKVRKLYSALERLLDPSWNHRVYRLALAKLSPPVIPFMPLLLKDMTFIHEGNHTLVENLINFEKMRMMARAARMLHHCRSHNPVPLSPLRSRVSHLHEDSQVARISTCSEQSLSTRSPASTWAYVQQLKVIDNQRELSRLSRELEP
# Test: Confirmatory qHTS for antagonist of cAMP-regulated guanine nucleotide exchange factor 3 (EPAC1) (AID 1645880); also: nearly all actives have a fitted effect of over 55% in size; also: potency is read from the fitted curve at half-maximal effect
# Details: EPAC1 Rap1B-BODIPY-GDP exchange, fluorescence; activity, negative = inhibition: at 115 µM (top of the series)
# In short: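 Nucleotide exchange uses 100 nM EPAC1, 250 nM RAP1B-BODIPY-GDP and 50 uM GDP, with compounds in a concentration-titration series. After 5 min at room temperature, fluorescence (480 nm ex/540 nm em) is read every 5 min for 30 min. Data are normalized to control ATA and DMSO.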
row,Compound,Potency
1,CC1CCN(C2(O)C(=O)Nc3ccc(Br)cc32)CC1 (stereo not given),inactive
2,CCCCn1nnnc1C(c1cc2ccccc2o1)N1CCCCC1 (stereo not given),inactive
3,CN1c2ccccc2C(C)(C)C12C=Nc1c(cc(N3CCOCC3)c3ccccc13)O2 (stereo not given),inactive
4,COc1cc2c3nnc(-c4ccc(F)cc4)c-3cn(Cc3cccc(C)c3)c2cc1OC,inactive
5,O=C(O)c1ccc(COc2ccccc2/C=C2/NC(=O)N(c3cccc(Cl)c3)C2=O)cc1,37.9 µM (active)
6,CCOCCCNc1nc2c(C)cccn2c(=O)c1/C=C1\SC(=S)N(CC(C)C)C1=O,inactive
7,CCOc1ccc(S(=O)(=O)Nc2cc(SCC(=O)O)c(O)c3ccccc23)cc1,67.5 µM (active)
8,CN1CC=C2C(C#N)=C(N)C(C#N)(C#N)[C@H](c3cccc(Cl)c3)C2C1 (stereo not given in full),inactive
9,O=[N+]([O-])c1c(Nc2ccccn2)cc(Cl)c2nonc12,inactive
10,C[n+]1ccc(/C=C/c2c[nH]c3ccccc23)cc1,inactive
11,O=[N+]([O-])/C=C/c1cn(Cc2ccc(Cl)cc2)c2ccccc12,inactive
12,COc1cccc(Nc2nnc(-c3cc4ccc(O)cc4oc3=O)s2)c1,inactive
13,Fc1ccc(Nc2cncc(-c3ccsc3)c2)cc1Cl,75.7 µM (active)

# Molecular target: Rap guanine nucleotide exchange factor 3 (Homo sapiens) (UniProt O95398)
# Test: Confirmatory qHTS for agonist of cAMP-regulated guanine nucleotide exchange factor 3 (EPAC1) (AID 1645881);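 also: EPAC1 catalysed release of BODIPY-GDP from Rap1B seen as fluorescence loss; nearly all actives have a fitted effect of over 75% in size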
# Details: EPAC1 Rap1B BODIPY-GDP exchange fluorescence; series mostly up to 154 µM
row,Compound,Potency
1,N#CC(c1ccccc1)C(CC(=NO)c1ccccc1)c1ccccc1 (stereo not given),inactive
2,CCc1ccc(-c2cc(C)no2)cc1S(=O)(=O)N1CCC(C)CC1,inactive
3,Cc1ccc(Nc2nc3nonc3[nH]c2=O)cc1Cl,inactive
4,CSc1cccc(N2CC(C(=O)Nc3cccc(S(=O)(=O)N4CCCC4)c3)CC2=O)c1 (stereo not given),inactive
5,Cc1ccc(-c2cc(C(=O)Nc3ccncc3)c3ccccc3n2)cc1,inactive
6,Cn1cc([C@]2(O)C(=O)Nc3ccc(Br)cc32)c2ccccc21,inactive
7,CCOc1cc(/C=N/Nc2ccc(C(=O)O)cc2)ccc1OC(=O)c1ccccc1C,inactive
8,NC(=O)c1c(NC(=O)CSc2nnc(-c3ccco3)n2N)sc2c1CCCC2,inactive
9,CC(C)C[C@@H](COc1ccccc1)N1CCN(CCc2ccccc2)CCC1=O,inactive
10,COc1ccc(C(=O)/C=C/c2ccccc2)c(OC)c1,inactive
11,FC(F)(F)c1ccc(CSc2nccn2-c2ccccc2)cc1,inactive
12,CCCCNC(=O)C[C@@H]1C[C@@]2(C(=O)OC)CCCCC=C2N(Cc2cccc3ccccc23)C1=O,inactive
13,O=C(CCN1C(=O)/C(=C/c2ccc3c(c2)OCO3)SC1=S)Nc1ccc(C(=O)O)cc1,inactive
14,c1ccc(-c2onc(-c3ccco3)c2-c2ccc3[nH]ccc3c2)cc1,inactive
15,Cc1ccc(C)n1-c1nn(S(=O)(=O)c2ccccc2)c2cccc(F)c12,inactive
16,CCC(CO)Oc1cc(NCc2ccc(C(C)(C)C)cc2)c2ncn(C(C)C)c2c1 (stereo not given),inactive
17,CCCCC[C@H](C)N1C[C@@H](COCc2ccccc2)Oc2cc(N3CCC[C@H]3C(N)=O)ccc2S1(=O)=O,inactive
18,CC1CC(C)CN(C(=S)SCc2nc(N)nc(Nc3ccccc3)n2)C1 (stereo not given),inactive
19,Cc1ccccc1NS(=O)(=O)c1ccc2c3c(cccc13)C(=O)N2C,inactive
20,c1ccc(C(c2cccs2)c2c[nH]c3ccccc23)cc1 (stereo not given),inactive
21,CCOc1cc(S(=O)(=O)Nc2ccccc2CC)ccc1Cl,inactive
22,CC[N+](C)(C)c1ccc(/C=C/c2ccnc3ccccc23)cc1,inactive
23,COc1ccc(SC[C@H](C)CN2CC[C@H](C(C)(C)C)CCC2=O)cc1,inactive
24,NS(=O)(=O)c1ccc2c(c1)C1C=CCC1C(C1CC=CCC1)N2 (stereo not given),inactive
25,Cc1onc(-c2ccccc2Cl)c1C(=O)OCc1cnc(Cl)s1,inactive
26,CN(c1ccccc1)c1nc(N)c([N+](=O)[O-])c(N2CCCCC2)n1,inactive
27,c1ccc(-c2onc(-c3ccco3)c2-c2ccc3c(c2)OCO3)cc1,inactive
